This note sets out measurements from the supplement of paper PMC6763611.

Structures are written as SMILES.

The test system of this assay is Plasmodium falciparum NF54. As to the kind of experiment: growth inhibition relative to untreated control; higher = more inhibition. The following applies: 1 µM; MM + chorismate end-products (CM screening medium); 72 h. The procedure, abridged:
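Ring-stage P. falciparum NF54 parasites at 1% hematocrit and 1% parasitemia were dispensed at 100 μL/well into dark 96-well half-area plates and given a single dose of test compound at 5 μM or 1 μM for 72 h at 37 °C. Incubation took place in minimal RPMI, either alone or supplemented with the chorismate end-products folate (2.2 μM), pABA (7.3 μM), pHBA (7.3 μM), tyrosine (111 μM), phenylalanine (90 μM) and tryptophan. Growth inhibition was determined with SYBR Green relative to untreated wells, using uninfected erythrocytes for background.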
As to `N#CCN(CCCCN1CCN(c2ccc(F)cc2)CC1)C(=O)OCc1ccccc1`, the growth inhibition turned out to be 20.2%.

Regarding `COc1cc(OC)cc(C(=O)NCC2Cc3cc(Cl)cc(-c4ccncc4)c3O2)c1` (stereo not drawn), the growth inhibition was 91.9%.

As for `CN1CCCC1CCO[C@](C)(c1ccccc1)c1ccc(Cl)cc1` (stereo partly drawn), the growth inhibition turned out to be 96.4%.

In the case of `O=C(C1CCN(c2cc(-n3cccc3)ncn2)CC1)N1CCc2ccccc2C1`, the growth inhibition is 11.5%.

In the case of `Brc1cncc(-c2cc(NCCCn3ccnc3)nc(-c3ccccc3)n2)c1`, the growth inhibition was more than 100%.

As to `O=C(NC1CCCCC1)N1CCN(Cc2ccc3c(c2)OCO3)CC1`, the growth inhibition was less than 0%.

As for `CCNC(=O)C(C)Nc1nc(-c2cccnc2)nc2sc(C)c(C)c12` (stereo not drawn), the growth inhibition came out at 5.05%.

For `CN(C)c1cc(NC(=O)Nc2ccccc2)c2ccccc2n1`, the growth inhibition is 96%.

Take `Nc1ncnc2c1ncn2C[C@@H](O)[C@@H](O)C(=O)O`: the growth inhibition came out at 44.8%.

As for `CCOC(=O)NC(=O)c1ccsc1NC(=O)c1nc2ccccc2s1`, the growth inhibition came out at 36.1%.

On to `O[C@@H](c1cc(C(F)(F)F)nc2c(C(F)(F)F)cccc12)[C@H]1CCCCN1`, for which the growth inhibition was 94.5%.

As for `Cc1ccccc1CN1CCC(O)(c2ccc(Cl)c(C(F)(F)F)c2)CC1`, the growth inhibition stood at 51.6%.

Turning to `CC(=O)NCC1CN(c2ccc(-c3ccc(CO)cc3)c(F)c2)C(=O)O1` (stereo not drawn), the growth inhibition was less than 0%.

As for `CCOc1ccc2cc(-c3nn(C(C)(C)C)c(N)c3C(N)=O)cnc2c1`, the growth inhibition turned out to be 11%.

As for `c1ccc2c(c1)CN(CC1CC1)CC1(CCN(Cc3c[nH]c4cnccc34)CC1)O2`, the growth inhibition amounted to 99%.

As to `COc1ccc(C2=NN(C3CCCCCC3)C(=O)[C@@H]3CC=CC[C@H]23)cc1OCCCCOc1ccc(-c2nnn[nH]2)cc1`, the growth inhibition worked out at 19%.

Consider `CN1CCN(c2nccc3[nH]c(-c4cccc(F)c4)cc23)CC1`, for which the growth inhibition was less than 0%.

With `COc1ccc(C2CC(c3cccs3)=NN2C(=O)c2ccco2)cc1OC` (stereo not drawn), the growth inhibition was 91.4%.

Take `CC1CS(=O)(=O)CCN1/N=C/c1ccc([N+](=O)[O-])o1` (stereo not drawn): the growth inhibition is less than 0%.

Turning to `Nc1ccc(C(=O)Nc2ccc(-c3nc4ccccc4o3)cc2)cc1`, the growth inhibition was determined as 23.2%.

`Cc1cc(O)nc(-n2nc(C)cc2C)n1`: the growth inhibition came out at 5.27%.

Turning to `Cc1c[nH]c(CCNC(=O)c2cc(-c3ccc(Cl)cc3)cs2)n1`, the growth inhibition is more than 100%.

Consider `Nc1ncnc2c1c(Cc1cccc3ccccc13)nn2CC1CCNCC1`, for which the growth inhibition turned out to be 18.3%.

With `CCCCS(=O)(=O)Nc1ccc2cnn(C)c2c1`, the growth inhibition is 3.73%.

With `COc1ccc2nccc(NC(=O)C3CCN(CCc4ccc(Cl)cc4)CC3)c2n1`, the growth inhibition was found to be 33.1%.

Consider `Cc1noc(C)c1C(=O)N1CCCC(c2[nH]c3c(C)cccc3c2-c2ccncc2)C1` (stereo not drawn), for which the growth inhibition was 97.7%.

Consider `FC(F)(F)c1cccc(-c2nc3c(NCc4ccncc4)nccc3[nH]2)c1`, for which the growth inhibition worked out at 99.9%.

For `CCOc1ccc(-c2nc(NC(=O)CS(=O)(=O)c3ccccc3)sc2C)cc1`, the growth inhibition turned out to be 96.4%.

Turning to `O=C(NCCc1ccccc1)c1cc(-c2cccnc2)cnc1NCC1CC1`, the growth inhibition was 77.5%.

Take `COc1cc(C2=NCCN2)ccc1-c1cn(-c2cccc(C3=NCCN3)c2)nn1`: the growth inhibition amounted to 68.5%.

With `Cc1ccc2nc(C)c(-c3ccn(Cc4ccccc4)n3)n2c1`, the growth inhibition was 43%.

Turning to `CCN(CC)CCCN1CCN(C(=O)c2cccc(-c3noc(C(F)(F)F)n3)c2)CC1`, the growth inhibition was determined as 86.3%.

Consider `Cc1ccc2[nH]c3c(NCCN(C)C)ncnc3c2c1`, for which the growth inhibition was determined as 97.6%.

In the case of `C[C@]1(O)C[C@@H](c2nc(-c3ccc4ccc(-c5ccccc5)nc4c3)c3c(N)nccn32)C1`, the growth inhibition was 35%.

In the case of `COC(=O)C1=C(C)NC(C)=C(C(=O)OC(C)C)C1c1cccc2nonc12` (stereo not drawn), the growth inhibition was found to be 42%.

Take `O=S(=O)(c1ccc(Cl)cc1)N1CCN(C(=S)NCc2ccco2)CC1`: the growth inhibition amounted to 97.7%.

Take `O=C(Nc1nnc(-c2ccc(Cl)cc2)o1)c1cccc(C(F)(F)F)c1`: the growth inhibition is 11.8%.

Turning to `CC1COC2(CCN(c3nc(=O)c4cc(C(F)(F)F)cc([N+](=O)[O-])c4s3)CC2)O1` (stereo not drawn), the growth inhibition amounted to 6.95%.
